Source: PubChem BioAssay (National Center for Advancing Translational Sciences (NCATS))
TRHR ag: qHTS for Small Molecule Agonists and Allosteric Enhancers of Human TRH Receptor: Primary Screen for Agonists; TRHR cells, calcium flux fluo-8, FDSS agonist mode; AID 493084, 2011; activation, % at 2 µM; actives 0.18% (n = 360,000)
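Steps: seed TRHR cells overnight; add fluo-8 no-wash Ca dye, RT 30 min–1.5 h; record 10 s baseline; pin-transfer compounds; monitor fluorescence 1 cycle/s for the agonist window. Calcium increases flag candidate agonists.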
D1 PAM: Potentiators of Human D1 Dopamine Receptor: qHTS; potentiation, % at 10 µM; actives 0.036% (n = 360,000); HEK293 TREx D1 cells, calcium flux, dopamine EC20 potentiation; D(1A) dopamine receptor (Homo sapiens), P21728; in the data active = potentiation above about 30%
Target sequence (P21728 whole entry, looked up): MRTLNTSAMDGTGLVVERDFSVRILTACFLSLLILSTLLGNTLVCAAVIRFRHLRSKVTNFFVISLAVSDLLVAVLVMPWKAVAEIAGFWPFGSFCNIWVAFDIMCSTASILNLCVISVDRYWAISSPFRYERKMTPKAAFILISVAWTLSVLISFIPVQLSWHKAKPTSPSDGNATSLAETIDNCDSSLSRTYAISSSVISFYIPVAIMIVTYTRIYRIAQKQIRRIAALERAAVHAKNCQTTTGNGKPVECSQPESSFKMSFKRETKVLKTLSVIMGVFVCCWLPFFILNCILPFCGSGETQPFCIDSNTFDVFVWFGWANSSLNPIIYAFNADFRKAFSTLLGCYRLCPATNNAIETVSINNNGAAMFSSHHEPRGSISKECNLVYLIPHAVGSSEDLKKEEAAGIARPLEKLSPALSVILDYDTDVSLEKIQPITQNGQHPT
TRHR PAM: qHTS for Small Molecule Agonists and Allosteric Enhancers of Human TRH Receptor: Primary Screen for Enhancers | Thyrotropin-releasing hormone receptor (Homo sapiens), P34981 | TRHR cells, fluo-8 calcium fluorescence, EC20 TRH enhancement | enhancement, % at 2 µM | actives 0.66% (n = 360,000) | AID 493056, 2011; in the data active = enhancement above about 30%
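TRHR-expressing cells loaded with fluo-8 calcium dye were read kinetically (ex 480/em 530) during compound addition, then stimulated with an EC20 of TRH (10 nM final). Enhancement of the Gq-mediated intracellular calcium response was scored.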
D1 agonist: Allosteric Agonists of the Human D1 Dopamine Receptor: qHTS; D(1A) dopamine receptor (Homo sapiens), P21728; HEK293 T-REx D1 cells, calcium flux, agonist mode; activation, % at 2 µM; actives 1% (n = 360,000)
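Inducible HEK293 T-REx D1 cells, force-coupled to calcium signalling, were plated at 4000 cells/well with tetracycline and held overnight at 30 C. After no-wash calcium dye loading, compound-evoked calcium rise over 180 s flagged agonists.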
D1 antag: Antagonist of Human D 1 Dopamine Receptor: qHTS | HEK293 TREx D1 cells, calcium flux, dopamine EC80; hits give low values | D(1A) dopamine receptor (Homo sapiens), P21728 | actives 3.2% (n = 360,000) | activity change, negative = inhibition, % at 10 µM | AID 504652, 2011; in the data active = activity change below about -30%
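HEK293 T-REx cells expressing inducible, force-coupled D1 receptor; no-wash Ca dye, 30–90 min RT. Cmpd → 180 s read at 1 Hz → EC80 DA → 180 s read.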
Each line names hits and unclear results; the compound was inactive in the other large screens; ! = not active in a repeat. Shown are actives, neighbours in structure and some others; about 4.6% of the full set was active somewhere. Rule as the data show it, unless noted: active = activation above about 30%; inactive = the rest.

Cc1ccc(S(=O)(=O)N2CCCC2C(=O)Nc2ccc(Br)cc2)cc1 (stereo not given)	none
COc1ccc(CCNC(=O)C2CCN(S(=O)(=O)c3ccc(C)cc3)CC2)cc1	D1 antag -34.7
O=C(c1cc2c(s1)-c1ccccc1OC2)N1CCN(c2ccc(F)cc2)CC1	none
Cc1cc(-c2n[nH]c(=S)n2/N=C/c2ccc(C)o2)n[nH]1	TRHR PAM 40
Cc1ccc(NC(=O)COC(=O)CCc2ccc(S(=O)(=O)N3CCOCC3)cc2)cc1F	D1 antag -31
Cc1csc(C2=C(O)CN(CCc3ccccc3)C2=N)n1	D1 antag -40
Cc1ccccc1-c1nc(CS(=O)(=O)CC(=O)Nc2cccc(C(F)(F)F)c2)c(C)o1	none
CC(=O)Nc1c(C)nn(-c2ccccc2)c1N1CCC(C(=O)NCc2ccc(F)cc2)CC1	none
c1ccc(-n2ncc3c(NCCN4CCCCC4)ncnc32)cc1	none
COc1ccc(/C=N/Nc2ccc([N+](=O)[O-])cc2)cc1Cn1cc([N+](=O)[O-])cn1	none (no result: D1 antag)
CCCCNC(=S)NC(=O)c1ccccc1Br	D1 antag -32.8
Cc1nc(N2CCCC2)ncc1C(=O)NCc1ccc(Cl)cc1	none
N#C/C(=C\c1ccc(C(=O)O)cc1)c1ccccn1	none
COC(=O)CCSc1cc([N+](=O)[O-])cc2c1c(C1OCCO1)nn2-c1ccccc1	D1 antag -36
Cc1ccc(NC(=O)COC(=O)Cn2c(C)csc2=O)cc1C	D1 antag -35.0
O=C(NCc1nnc(SCC(=O)N2CCC(Cc3ccccc3)CC2)o1)c1ccccc1F	D1 agonist 33
CC(C)c1ccc(NC(=O)c2cc(S(=O)(=O)N3CCCCC3)cn2C)cc1	none
CCC1CCCCN1CCCNC(=O)C1CCCN(c2nn3c(=O)cc(C)nc3s2)C1 (stereo not given)	none
Cc1ccc(OCC(=O)NCC(=O)OCc2cc(=O)n3nc(CC(C)C)sc3n2)cc1	D1 antag -36.4
Clc1ccc(OCCCNCc2ccccc2)c(Br)c1	D1 agonist 93
O=C(CSc1nc2ccccc2o1)Nc1ccc(N2CCOCC2)cc1	D1 antag -44
Cc1c(Cl)cccc1NC(=O)CCn1nc(C)c2c(C)n(-c3ccccc3)nc2c1=O	none
COc1cc(C=C(C(C)=O)C(C)=O)ccc1O	none
CN(C)CCNC(C(=O)Nc1cccc(S(=O)(=O)N2CCOCC2)c1)c1ccccc1 (stereo not given)	TRHR PAM 36
COC(=O)N1CCCc2cc(S(=O)(=O)NCc3ccccc3)ccc21	none
Cc1cc(OCC(=O)Nc2ccc(S(=O)(=O)N3CCN(C)CC3)cc2)cc(C)c1Cl	D1 antag -69.6
CCN(CC)c1ccc(/C=C2\C(=O)c3ccc(C(=O)O)cc3C2=O)cc1	TRHR ag 106.2, D1 agonist 354.0
O=C(CSc1nc2ccccc2c(=O)n1CC1CCCO1)NCC1CCCO1 (stereo not given)	none
COc1ccc(CCN(C)C(=O)C2CC(=O)N(Cc3ccc(C)cc3)C2)cc1OC (stereo not given)	D1 antag -34.1 (no result: D1 PAM)
COc1cc(C(=O)O)ccc1OCc1c(C)noc1C	none (no result: D1 antag)
Cc1c(C(=O)N2CCCCCC2)c(S(=O)(=O)N(Cc2ccccc2)C(C)(C)C)c(C)n1C	none
CCCCOc1ccc(C2c3c(oc4ccccc4c3=O)C(=O)N2c2nc(C)c(C(=O)OCC)s2)cc1OC (stereo not given)	D1 antag -31
Cc1ccc(/C=C/C(=O)Nc2cc(S(=O)(=O)N3CCOCC3)ccc2N2CCOCC2)cc1	none (no result: D1 PAM)
CCN(Cc1ccccc1)S(=O)(=O)c1ccc(S(=O)(=O)N(Cc2cccc(OC)c2)CC2CCCO2)cc1 (stereo not given)	D1 agonist 31
COc1ccccc1NC(=O)c1sc2nc(Cc3ccccc3)cc(C(F)(F)F)c2c1N	none
CN(C)S(=O)(=O)N1CCN(CC(O)COc2ccc3cc(Br)ccc3c2)CC1 (stereo not given)	D1 antag -49
C=CCNC(=S)NNC(=O)c1ccccc1	TRHR PAM 39
Cn1c(/C(C#N)=C(\O)c2cccc(F)c2)nc2ccccc21	none
CCc1cccc(Nc2ncnc3onc(-c4ccc(F)cc4)c23)c1	none
O=C(O)CSc1nc2ccc(NC(=O)COc3ccc(Cl)cc3)cc2s1	none
Cc1ccc(S(=O)(=O)N2CCN(C(=O)COC(=O)/C=C/c3ccc(F)cc3)CC2)c(C)c1	D1 antag -38
CN1CCN(S(=O)(=O)c2ccc(NC(=O)c3ccc(Br)s3)cc2)CC1	D1 antag -45.6
COc1ccc(-c2cc3nc(C)c(CCC(=O)NC(C)c4ccccc4)c(C)n3n2)c(OC)c1 (stereo not given)	none
Cc1cccc(CSC(Nc2ccc(F)cc2)=C(C#N)C#N)c1	D1 antag -35
Cc1cc(C)cc(CSc2ccc(S(=O)(=O)N3CCCC3)cn2)c1	none
CC(/C=N/NC(=O)c1ccncc1)=C\c1ccccc1	none
COC(=O)Cc1ccc(NC(=O)c2ccc(Br)o2)cc1	none
COC(=O)c1cc(C(=O)OC)cc(-n2c(C)cc(C=O)c2C)c1	none
Cc1ccc(C(C)C)c(OCCCNCc2cccnc2)c1	none
C/C(=N\NC(=O)c1c(C)nc2ccccn12)c1ccc(O)cc1O	TRHR PAM 40
N#CN1CCC(NS(=O)(=O)c2ccc(F)cc2)CC1	none
COCCNC(=O)CN(Cc1ccc2c(c1)OCO2)C(=O)CCC(=O)Nc1nccs1	none
Nc1c(S(=O)(=O)c2ccccc2)c2nc3ccccc3nc2n1CCN1CCOCC1	none
COc1ccc(OC)c(Nc2cc(C(=O)NCc3ccccc3)c3ccccc3n2)c1	D1 antag -80
O=[N+]([O-])c1ccc(-c2ccc(/C=N/Nc3nc(NCc4ccccc4)nc(N4CCOCC4)n3)o2)cc1	D1 agonist 74
Cc1ccc(N=Nc2ccc(O)c3ncccc23)cc1C	D1 agonist 36
CCn1c(SCC(=O)N(C)c2c(N)n(Cc3ccccc3)c(=O)[nH]c2=O)nc2ccccc21	TRHR PAM 31.3
NS(=O)(=O)OCCCc1ccccc1	D1 antag -37.0
CCCCCC1NC(=O)NC1CCCCCC(=O)O (stereo not given)	none
CCC(C)NC(=O)c1cc2cc(S(=O)(=O)N3CCCCC3)ccc2n1C (stereo not given)	none
COc1ccc(N2CCN(C(=O)CSc3nnc(NC(=O)C4CCC4)s3)CC2)cc1	D1 antag -32
CCS(=O)(=O)c1ncc(Cl)c(C(=O)N2CCN(c3ccc(OC)cc3)CC2)n1	none
Cc1c(C(=O)NCC2COc3ccccc3O2)oc2ccc(S(=O)(=O)N3CC(C)CC(C)C3)cc12 (stereo not given)	D1 antag -31
